Experimental findings from PubChem BioAssay (Tox21) are described below.

Assay [1] is described as follows: qHTS assay for small molecule agonists of the p53 signaling pathway (AID 651631; calls by dose curve; further: nearly all actives have a fitted effect of over 15% in size; further: potency means the concentration at half of the fitted maximal effect). The gist of the method: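 Agonist mode screen using a stably integrated beta-lactamase gene under p53 response elements in HCT-116 cells. Compound exposure lasts 16 h at 37 °C; fluorescence intensity is measured following 2 h FRET substrate loading.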
(In general: qHTS replaces the single test concentration by a dilution series.)

Assay [2] can be described thus: qHTS assay for small molecule agonists of the p53 signaling pathway - cell viability (AID 651633; calls by dose curve; further: nearly all actives have a fitted effect of over 30% in size; further: potency means the concentration at half of the fitted maximal effect). The method, boiled down: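 Viability counter-read: CellTiter-Glo luminescence (30 min, room temperature) in the same p53RE-bla plates. These plates had been exposed to compounds for 16 h at 37 C.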
Assay [3] is described as follows: qHTS assay for small molecules that induce genotoxicity in human embryonic kidney cells expressing luciferase-tagged ATAD5 - cell viability (AID 651634; calls by dose curve; further: nearly all actives have a fitted effect of over 25% in size; further: potency means the concentration at half of the fitted maximal effect). The method, boiled down:
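After 15.5 hr incubation with compound at 37C, 5% CO2, HEK293T ATAD5-luciferase cells received CellTiter-Fluor reagent; fluorescence intensity was quantified following 30 min at 37C.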

Assay [4] is described as follows: qHTS assay for small molecule disruptors of the mitochondrial membrane potential - cell viability (AID 720634; calls by dose curve; further: nearly all actives have a fitted effect of over 20% in size; further: potency means the concentration at half of the fitted maximal effect). The method, boiled down: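 ATP-based luminescent viability readout (CellTiter-Glo, 30 min, room temperature) in HepG2 cells multiplexed with the m-MPI membrane potential dye; compound exposure lasted 1 hr at 37 C.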
A short description of assay [5]: qHTS assay for small molecule disruptors of the mitochondrial membrane potential (AID 720635). Further: potency means the concentration at half of the fitted maximal effect. The gist of the method: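 Mitochondrial membrane potential tracked with Mito-MPS dye, red aggregates (ex 540/em 590 nm) against green monomers (ex 490/em 535 nm). Compound treatment 1 hr at 37C, dye 30 min in HepG2.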
The nature of assay [6]: qHTS assay to test for compound auto fluorescence at 590 nm (red) in HepG2 cells (AID 720674). The method, boiled down:
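1 hr compound incubation on HepG2 cells, 37 C, 5% CO2; plate read ex 540 nm / em 590 nm; intensities reported as Rose Bengal sodium equivalents.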

Assay [7] in a line: qHTS assay to test for compound auto fluorescence at 535 nm (green) in HepG2 cells (AID 720675).
Assay [8] in a line: qHTS assay to test for compound auto fluorescence at 460 nm (blue) in HEK293 cells (AID 720678). The gist of the method:
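Measured: blue fluorescence (Ex 405/Em 460 nm) of compound-treated HEK293 cells, incubated overnight at 37C with 5% CO2 and scaled to triamterene equivalents.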

Assay [9] can be described thus: qHTS assay to test for compound auto fluorescence at 590 nm (red) in HEK293 cells (AID 720679). The method, boiled down:
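Using HEK293 cells at 2,000 per well, the screen added 23 nL of each compound after cell attachment and incubated overnight (37C, 5% CO2). The plate reader then captured red-label fluorescence, Ex/Em 540/590nm.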

A short description of assay [10]: qHTS assay for small molecules that induce genotoxicity in human embryonic kidney cells expressing luciferase-tagged ATAD5 (AID 651632). Further: nearly all actives have a fitted effect of over 15% in size. The gist of the method: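 Quantitative HTS in HEK293T expressing luciferase-tagged ATAD5, whose levels rise upon DNA damage. Exposure ran 16 hr at 37C and 5% CO2, with luminescence read 30 min after Amplite addition at room temperature.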

The structures appear in SMILES notation. “And” between values parts separate entries of the source, which are not always exact repeats. Identical values can stand only once. Records with an inconclusive call do not appear. The source holds several records for some structures; these can differ, active in one and inactive in another. The source made the active and inactive calls. Unless noted, the call rests on the fitted dose curve; in most records, active means well fitted curve in the direction sought with a large enough effect in the repeat runs; inconclusive means weak or mixed curves; inactive means no such curve, though single readings can be large; an effect the other way counts as inactive or inconclusive. Residues, ends and D or L forms follow the SMILES beside them.

In the case of `COC(=O)[C@H](Cc1ccccc1)NC(=O)[C@@H](N)CC(=O)O` (H-Asp-Phe-OMe), the Potency result in assay [1], in [2], in assay [3], in [4] and in assay [5] was “inactive” throughout. Also, the molecule was classed as inactive in [6], in assay [7], in assay [8] and in [9].

Take `CC(O)C(=O)O` (stereo unspecified): the Potency result in assay [1], in [10], in assay [2], in assay [3] and in assay [4] was “inactive” throughout. The molecule was classed as inactive in assay [6], in [7], in assay [8] and in assay [9].

As to `CCCCOC(=O)CC(CC(=O)OCCCC)(OC(C)=O)C(=O)OCCCC`, the Potency entry in assay [1], in [2] and in assay [3] was “inactive” throughout. Besides, the Potency entry in assay [4] is “inactive and 7.78 µM (active)”; in assay [5], 8.73 µM (active). The molecule was called inactive in assay [6], in assay [7], in assay [8] and in [9].

In the case of `Nc1ccc(S(=O)(=O)c2ccc(N)cc2)cc1`, the Potency result in [1], in [2], in assay [3] and in assay [4] was “inactive” each time. Besides, the result in assay [6], in assay [7], in assay [8] and in [9] was inactive.

Regarding `NC(=O)c1ccccc1O`, the Potency result in assay [1], in [10], in assay [2], in assay [3], in assay [4] and in [5] was “inactive” in each case. Also, the outcome in assay [6], in assay [7], in assay [8] and in assay [9] was inactive.

With `O=C(O)CCCCCCCC(=O)O`, the Potency entry in assay [1], in [10], in assay [2], in assay [3] and in assay [4] was “inactive” each time. In addition, the molecule was classed as inactive in [6], in [7], in [8] and in assay [9].

Regarding `NC(=O)c1cnccn1`, the Potency entry in [1], in assay [10], in assay [2], in [3] and in assay [4] was “inactive” each time. Besides, the molecule was classed as inactive in [6], in assay [7], in assay [8] and in assay [9].

For `O=C(O)c1cc(N=Nc2ccc(S(=O)(=O)Nc3ccccn3)cc2)ccc1O`, the Potency result in assay [1], in [10], in assay [2] and in [4] was “inactive” throughout. In [3], the Potency was 23.7 µM (active) and 27.4 µM (active) and 48.6 µM (active). For the same molecule, the molecule was classed as inactive in assay [6], in [7], in assay [8] and in assay [9].

For `CC(=O)NS(=O)(=O)c1ccc(N)cc1`, the Potency entry in assay [1], in [2], in assay [3], in assay [4] and in assay [5] was “inactive” throughout. Moreover, the outcome in assay [6], in assay [7], in [8] and in assay [9] was inactive.

For `CCCCC1C(=O)N(c2ccccc2)N(c2ccccc2)C1=O`, the Potency result in [1], in [10], in assay [2] and in assay [3] was “inactive” in each case. Besides, the call in assay [6], in assay [7], in [8] and in [9] was inactive.

Turning to `Nc1ccn([C@H]2CC[C@@H](CO)O2)c(=O)n1`, the Potency result in assay [1], in [10], in assay [2], in assay [3], in assay [4] and in assay [5] was “inactive” each time. In addition, the call in [6], in assay [7], in assay [8] and in [9] was inactive.

Regarding `O=C(O)c1cccc([N+](=O)[O-])c1`, the Potency result in [1], in [2], in assay [3], in assay [4] and in assay [5] was “inactive” in each case. The molecule was called inactive in assay [6], in assay [7], in assay [8] and in assay [9].

With `O=c1cc[nH]c(=S)[nH]1`, the Potency result in assay [1], in [10], in assay [2], in [3], in assay [4] and in assay [5] was “inactive” each time. Further, the outcome in [6], in assay [7], in [8] and in assay [9] was inactive.

Turning to `NC(N)=NC(=O)c1nc(Cl)c(N)nc1N`, the Potency entry in assay [1], in assay [2], in assay [3], in assay [4] and in assay [5] was “inactive” throughout. The molecule was called inactive in [6], in [7], in assay [8] and in [9].

In the case of `CC(O)CO` (stereo unspecified), the Potency entry in assay [1], in assay [10], in [2], in assay [3] and in [4] was “inactive” throughout. In addition, the call in assay [6], in assay [7], in assay [8] and in [9] was inactive.

As to `Cc1noc(NS(=O)(=O)c2ccc(N)cc2)c1C`, the Potency entry in [1], in assay [2], in assay [3] and in [4] was “inactive” each time. The outcome in assay [6], in assay [7], in assay [8] and in assay [9] was inactive.

Consider `OCCc1ccccc1`, for which the Potency result in assay [1], in [2], in [3] and in [4] was “inactive” each time. Besides, the result in assay [6], in assay [7], in assay [8] and in assay [9] was inactive.

Consider `O=C(O)c1[nH]n(-c2ccc(S(=O)(=O)O)cc2)c(=O)c1N=Nc1ccc(S(=O)(=O)O)cc1`, for which the Potency result in assay [1], in [2] and in [4] was “inactive” in each case. The Potency in [3] was 30.7 µM (active) and 57.1 µM (active). For the same molecule, the molecule was classed as inactive in [6], in [7], in assay [8] and in assay [9].

Consider `CCCC(O)C(CC)CO` (stereo unspecified), for which the Potency entry in assay [1], in assay [10], in assay [2], in assay [3], in [4] and in assay [5] was “inactive” each time. In addition, the molecule was called inactive in assay [6], in assay [7], in assay [8] and in assay [9].

As for `CC(O)CN(CCN(CC(C)O)CC(C)O)CC(C)O` (stereo unspecified), the Potency result in assay [1], in assay [2], in assay [3] and in assay [4] was “inactive” each time. The molecule was called inactive in [6], in assay [7], in assay [8] and in [9].

With `Oc1ccc(/C=C/c2cc(O)cc(O)c2)cc1`, the Potency is 54.5 µM (active) in assay [1]; “inactive and 54.5 µM (active)” in assay [2]; 24.3 µM (active) in assay [3]. For the same molecule, the Potency entry in assay [4] was “inactive”. Moreover, the call in [6], in assay [7], in [8] and in [9] was inactive.

With `Nc1ccc(O)c(C(=O)O)c1`, the Potency entry in assay [1], in assay [10], in [2], in assay [3], in [4] and in [5] was “inactive” throughout. In addition, the molecule was called inactive in [6], in assay [7], in assay [8] and in assay [9].

Take `CCCNC(=O)NS(=O)(=O)c1ccc(Cl)cc1`: the Potency result in assay [1], in assay [2], in assay [3], in assay [4] and in assay [5] was “inactive” each time. Also, the molecule was classed as inactive in assay [6], in assay [7], in assay [8] and in [9].

For the molecule `CCCCCCCCCCCCCCCC(=O)O`, the Potency result in assay [1], in [2], in assay [3] and in assay [4] was “inactive” in each case. Besides, the outcome in assay [6], in assay [7], in assay [8] and in assay [9] was inactive.

On to `NC(=O)NC1NC(=O)NC1=O` (stereo unspecified), for which the Potency result in assay [1], in assay [2], in [3] and in assay [4] was “inactive” throughout. Also, the call in assay [6], in assay [7], in assay [8] and in assay [9] was inactive.

`CCCCC(CC)COC(=O)/C=C/c1ccc(OC)cc1` (stereo unspecified): the Potency result in assay [1], in [2], in assay [3] and in assay [4] was “inactive” in each case. Also, the molecule was classed as inactive in [6], in assay [7], in assay [8] and in assay [9].

`CC(=O)Nc1nnc(S(N)(=O)=O)s1`: the Potency entry in assay [1], in assay [10], in assay [2], in assay [3], in assay [4] and in assay [5] was “inactive” throughout. For the same molecule, the molecule was classed as inactive in [6], in [7], in [8] and in [9].

Consider `Nc1ccc(S(=O)(=O)Nc2nccs2)cc1`, for which the Potency entry in assay [1], in [2], in [3] and in [4] was “inactive” in each case. For the same molecule, the result in assay [6], in assay [7], in [8] and in assay [9] was inactive.

For `Cc1cc(=O)n(-c2ccccc2)n1C`, the Potency entry in assay [1], in assay [2], in [3], in assay [4] and in assay [5] was “inactive” in each case. The call in [6], in [7], in [8] and in assay [9] was inactive.

Take `NNC(=O)c1ccncc1`: the Potency result in assay [1], in assay [10], in assay [2], in [3] and in assay [4] was “inactive” each time. For the same molecule, the result in assay [6], in assay [7], in [8] and in [9] was inactive.

Take `CC1(C)[C@@H]2CC[C@@]1(C)C(=O)C2`: the Potency entry in assay [1], in [2], in assay [3], in assay [4] and in assay [5] was “inactive” each time. Further, the molecule was classed as inactive in assay [6], in assay [7], in assay [8] and in assay [9].

As for `CCCN(CCC)S(=O)(=O)c1ccc(C(=O)O)cc1`, the Potency entry in assay [1], in [2], in [3] and in [4] was “inactive” throughout. Besides, the molecule was called inactive in assay [6], in assay [7], in assay [8] and in [9].

With `O=c1ccc2ccccc2o1`, the Potency result in assay [1], in assay [2], in [3], in [4] and in assay [5] was “inactive” in each case. Besides, the result in assay [6], in assay [7], in assay [8] and in assay [9] was inactive.
